One test in a line: compound effects on lung adenocarcinoma cell viability – A549, calcein-AM fluorescence, 48 h, basal, profiling panel (AID 1162). As to conditions: higher = more signal.
As for `CN(C)CCCC[C@@H]1NC(=O)[C@@H]2C[C@H](C(=O)NCCCCCCNC(=O)CS)[C@H](c3ccc(O)cc3)N2C1=O`, the z-score is -0.121.
In the case of `CCOC(=O)C1=CC[C@@H](c2ccc(OC)cc2)N(S(=O)(=O)c2ccc(C)cc2)[C@H]1CC`, the z-score is 0.33.
For the compound `C=C(CCCC)/C(=C/C[C@H](OC(=O)c1ccncc1)c1ccc(OCCO)cc1)c1cnc2ccccc2c1`, the z-score is 1.09.
In the case of `COC(=O)[C@@]1(Cc2ccc(F)cc2)[C@H]2c3cc(C(=O)N4CCCC4)n(Cc4cc(F)cc5c4OCOC5)c3C[C@H]2CN1C(=O)c1ccccc1`, the z-score was -1.14.
For `C=C(CCCC)C(=O)CC[C@H](OC(=O)c1ccccc1-c1ccccc1C(=O)O)c1ccc(OCCO)cc1`, the z-score was -0.107.
The same measure, in the same setting: as for `C[N+](C)(C)CCCCNC(=O)[C@H]1C[C@H]2C(=O)N[C@@H](Cc3ccccc3)C(=O)N2[C@H]1c1cccc(OCCO)c1`, the figure is -0.52.

The nature of a further test: compound effects on differentiated 3T3-L1 adipocyte viability – cell-based, 3T3-L1 adipocytes, calcein-AM fluorescence, 48 h, basal, profiling panel (AID 1163). As to conditions: 3T3-L1 adipocytes viability, higher = more signal.
As for `COC(=O)C(CC#Cc1ccc2c(c1)[C@]1(C(=O)N2)[C@H](C(=O)NC[C@H](O)c2ccccc2)[C@H]2C(=O)O[C@H](c3ccccc3)[C@H](c3ccccc3)N2[C@@H]1c1ccccc1OCCO)C(=O)OC`, the z-score was 1.14.
As for `CN(C)CCCNC(=O)[C@@]1(Cc2ccccc2I)c2ccccc2C(=O)N(C2CCCCC2)[C@H]1c1ccc(CO)cc1`, the z-score was -0.546.
For the compound `CN1C(=O)C2C=CC(C(O)c3ccc(-c4ccccc4)s3)N(NC(=O)OC(C)(C)C)C2C1=O` (stereo unspecified), the z-score was -1.6.
For `CCCNC(=O)[C@@]1(Sc2ccc(C)cc2)CC(=O)N(Cc2ccccc2Cl)[C@@H]1c1ccc(CO)cc1I`, the z-score is -0.139.
On to `CN(C)c1ccc(C(O)C2C=CC3C(=O)N(Cc4ccccc4)C(=O)C3N2n2cnnc2)cc1` (stereo unspecified), for which the z-score is -0.179.
Still for that read-out and setting: as for `C[C@@H]1ON(c2ccccc2)[C@H](c2ccccc2)[C@H]1C(=O)O`, the figure is 0.375.
As for `O=C1[C@H]2C=C(I)[C@H](C[C@@H]2c2ccccc2)[C@@]12CO2`, the z-score is -0.417.
Regarding `C=CCC(OC(C)=O)[C@@H]1[C@@H](N(Cc2ccc(-c3cccc(C(F)(F)F)c3)o2)C(=O)c2ccc(-c3ccccc3)cc2)c2cc(OCCCO)ccc2N1C(=O)c1ccc2ccccc2c1` (stereo partly specified), the z-score was 1.28.
For the compound `O=C(NCc1ccc(F)cc1)[C@H]1C[C@H]2C(=O)N3CCC[C@H]3C(=O)N2[C@H]1c1ccc(O)cc1`, the z-score is 0.625.
Regarding `N#Cc1ccc(NN2C(C(O)C3CC=CCC3)C=CC3C(=O)N(c4ccccc4)C(=O)C32)cc1` (stereo unspecified), the z-score was -0.613.
For the compound `CCCNC(=O)[C@@]1(c2ccc([N+](=O)[O-])cc2)CC(=O)N(C(C)C)[C@@H]1c1ccc(CO)cc1`, the z-score was 0.81.
On the same count and under the same terms, as for `CC(C)N1C(=O)C[C@@](C(=O)NCCN2CCOCC2)(c2ccc([N+](=O)[O-])cc2)[C@H]1c1ccc(CO)cc1`, the figure is -0.641; as for `C[N+](C)(C)CCCC[C@@H]1NC(=O)[C@H]2C[C@@H](C(=O)NCCCCCNC(=O)CS)[C@@H](c3cccc(OCCO)c3)N2C1=O`, 0.571.
Still for that read-out and setting: as for `[N-]=[N+]=Nc1ccccc1[C@@H]1OC(c2ccc(OCCCO)cc2)=N[C@]1(Cc1ccccc1)C(=O)NCCN1CCOCC1`, the figure is 1.29; as for `CCOC(=O)C[C@H]1[C@H](OC(=O)c2ccccc2-c2ccccc2)[C@@H](NC(=O)C2CCCCC2)c2cc(OCCCO)ccc2N1C(=O)c1ccc2ccccc2n1`, -0.87; as for `NC(=O)N1C(=O)C2C(C1=O)C1C=C(CCCO)C2C(c2ccc(CN3CCCC3)cc2)N1Cc1sc2ccccc2c1Cl` (stereo unspecified), -0.501.
On to `CC(C)(C)N1CC=CC23O[C@@H]4/C=C\CCCOC(=O)C4[C@H]2C(=O)N(CCCO)[C@@H]3C1=O` (stereo partly specified), for which the z-score is 1.1.
`CC(C)N1C(=O)c2ccccc2[C@](C)(C(=O)NCC(F)(F)F)[C@@H]1c1ccc(CO)cc1`: the z-score is 1.33.
Take `COc1ccc(C#Cc2ccc3c(c2)[C@]2(C(=O)N3)[C@H](C(=O)O)[C@H]3C(=O)O[C@H](c4ccccc4)[C@H](c4ccccc4)N3[C@@H]2c2ccccc2OCCO)cc1`: the z-score was 1.19.
Still for that read-out and setting: in the case of `CCCCCC1=C2CNC(Cc3ccccc3)(C(=O)OC)C=C2C(C)C1=O` (stereo unspecified) it was 0.598; in that of `CCCCCCc1nc(-c2ccc(-c3ccc(Cl)c(Cl)c3)o2)cc2c1[Si](C(C)C)(C(C)C)OC2`, 1.84; in that of `COC(=O)[C@H](Cc1ccccc1)N1CC2=CCCC=C[C@@H]2[C@H]1[C@H](O)Cc1ccccc1`, -0.635.
Regarding `COC(=O)[C@@]1(Cc2ccc(F)cc2)[C@H]2c3cc(C(=O)N4CCCC4)n(CCc4ccccn4)c3C[C@H]2CN1C(=O)c1ccccc1`, the z-score was -0.0629.
As for `O=C1N(CCS(=O)(=O)c2ccccc2)c2ccccc2C[C@]12N=C(c1ccc(OCCCO)cc1)O[C@@H]2c1ccccc1`, the z-score is 0.0009.
With `C=CCN1C(=O)[C@]2(O[C@H](CCn3cc([C@H](O)c4ccccc4)nn3)[C@@H]([Si](C)(C)c3ccc(OC)cc3)[C@@H]2C)c2cc(NC(=O)c3ccc(OC)cc3)ccc21`, the z-score was 0.37.
Consider `C=C(COC)C(=O)CC[C@@H](OC(C)=O)c1ccccc1OCCO`, for which the z-score was 1.37.
For the compound `COC(=O)[C@@]1(Cc2ccc(F)cc2)[C@H]2c3cc(C(=O)N4CCCC4)n(Cc4ccccn4)c3C[C@H]2CN1C(=O)c1ccccc1`, the z-score was -0.0559.
`C=CCOC(=O)[C@@H]1[C@H]2C(=O)O[C@H](c3ccccc3)[C@H](c3ccccc3)N2[C@H](c2ccc(OCCOC(=O)[C@H]3C[C@H]4C(=O)NCC(=O)N4[C@H]3c3cccc(OCCO)c3)cc2)[C@@]12C(=O)Nc1ccc(I)cc12`: the z-score is -0.407.
Turning to `COC(=O)C[C@H]1O[C@@]2(C[C@@H]1[Si](C)(C)C)C(=O)N(C)c1ccccc12`, the z-score was 0.69.
`CN(C)CCCC[C@@H]1NC(=O)[C@@H]2C[C@H](C(=O)NCCCCCCNC(=O)CS)[C@H](c3ccc(O)cc3)N2C1=O`: the z-score was -0.145.
As to `CCOC(=O)C1=CC[C@@H](c2ccc(OC)cc2)N(S(=O)(=O)c2ccc(C)cc2)[C@H]1CC`, the z-score is 0.815.
For `C=C(CCCC)/C(=C/C[C@H](OC(=O)c1ccncc1)c1ccc(OCCO)cc1)c1cnc2ccccc2c1`, the z-score was 0.464.
`COC(=O)[C@@]1(Cc2ccc(F)cc2)[C@H]2c3cc(C(=O)N4CCCC4)n(Cc4cc(F)cc5c4OCOC5)c3C[C@H]2CN1C(=O)c1ccccc1`: the z-score was 0.364.
In the case of `C=C(CCCC)C(=O)CC[C@H](OC(=O)c1ccccc1-c1ccccc1C(=O)O)c1ccc(OCCO)cc1`, the z-score is 0.251.
Take `C[N+](C)(C)CCCCNC(=O)[C@H]1C[C@H]2C(=O)N[C@@H](Cc3ccccc3)C(=O)N2[C@H]1c1cccc(OCCO)c1`: the z-score is -0.878.

The values are drawn from PubChem BioAssay.
Further: test concentration not given here.
